Measurements published in PubChem BioAssay (Tox21).
Results filed as inconclusive are left out. Activity calls are given as the source filed them. Unless noted, calls come from the whole dose curve; as a rule, active = well fitted curve in the direction sought with a large enough effect in the repeat runs; inconclusive = weak or mixed curves; inactive = no such curve, though single readings can be large; an effect the other way counts as inactive or inconclusive.

How the values were obtained:
[1] = molecular target: Peroxisome proliferator-activated receptor delta (Homo sapiens) (UniProt Q03181); assay: qHTS assay to identify small molecule agonists of the peroxisome proliferator-activated receptor delta (PPARd) signaling pathway (AID 743212; calls by dose curve)
Sequence of Peroxisome proliferator-activated receptor delta (Homo sapiens) (Q03181 whole entry, looked up): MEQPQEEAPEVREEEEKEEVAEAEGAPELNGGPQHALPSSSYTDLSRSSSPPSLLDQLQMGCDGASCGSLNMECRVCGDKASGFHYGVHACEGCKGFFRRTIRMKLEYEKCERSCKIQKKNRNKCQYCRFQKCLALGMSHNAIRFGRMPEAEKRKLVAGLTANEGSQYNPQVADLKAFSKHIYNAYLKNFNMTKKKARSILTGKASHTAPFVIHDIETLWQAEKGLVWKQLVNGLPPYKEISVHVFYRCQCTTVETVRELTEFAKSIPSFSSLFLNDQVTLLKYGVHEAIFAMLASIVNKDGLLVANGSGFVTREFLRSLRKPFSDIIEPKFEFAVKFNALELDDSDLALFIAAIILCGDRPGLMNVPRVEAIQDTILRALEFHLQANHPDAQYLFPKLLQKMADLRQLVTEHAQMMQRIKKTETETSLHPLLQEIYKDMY
Summary of the method: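 HEK293H UAS-bla reporter cells, human PPARd system; compounds delivered in DMSO after 5 h plating, then at 37 C. Beta-lactamase FRET read, 2 h RT substrate step.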

[2] = qHTS assay to identify small molecule antagonists of the peroxisome proliferator-activated receptor delta (PPARd) signaling pathway - cell viability counter screen (AID 743213); note: nearly all actives have a fitted effect of over 50% in size
Summary of the method: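 Same-well viability: cells pre-incubated 5 h, dosed with compound plus 300 nM L165041, kept 17 h at 37 C, FRET substrate 2 h RT, then CellTiter-Glo 30 min RT and luminescence.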

[3] = molecular target: Peroxisome proliferator-activated receptor delta (Homo sapiens) (UniProt Q03181); assay: qHTS assay to identify small molecule antagonists of the peroxisome proliferator-activated receptor delta (PPARd) signaling pathway (AID 743215; active = well fitted inhibition curve with a large enough effect in the signal ratio in the repeat runs, not every such curve was filed as active; the % refers to the signal ratio;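 note: cells stimulated with agonist L165041 at 300 nM final during compound exposure; series mostly up to about 62 µM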)
Summary of the method: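 HEK293H UAS-bla, PPARd; agonist L165041 300 nM final with cpd in DMSO; 37 C 17 h; FRET substrate, RT 2 h; fluorescence intensity.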

[4] = qHTS assay to identify small molecule antagonists of the farnesoid-X-receptor (FXR) signaling pathway - cell viability counter screen (AID 743221; active = well fitted cell-killing curve with a large enough effect in the repeat runs, not every such curve was filed as active; note: nearly all actives have a fitted effect of over 50% in size)
Summary of the method: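 GeneBLAzer FXR-UAS-bla HEK 293T cells, compound plus chenodeoxycholic acid (50 uM final), 16 h at 37 C. CellTiter-Glo added to the same wells after the beta-lactamase read; luminescence read after 30 min at room temperature as viability.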

[5] = molecular target: Vitamin D3 receptor (Homo sapiens) (UniProt P11473); assay: qHTS assay to identify small molecule agonists of the vitamin D receptor (VDR) signaling pathway (AID 743222; calls by dose curve)
Sequence of Vitamin D3 receptor (Homo sapiens) (P11473 whole entry, looked up): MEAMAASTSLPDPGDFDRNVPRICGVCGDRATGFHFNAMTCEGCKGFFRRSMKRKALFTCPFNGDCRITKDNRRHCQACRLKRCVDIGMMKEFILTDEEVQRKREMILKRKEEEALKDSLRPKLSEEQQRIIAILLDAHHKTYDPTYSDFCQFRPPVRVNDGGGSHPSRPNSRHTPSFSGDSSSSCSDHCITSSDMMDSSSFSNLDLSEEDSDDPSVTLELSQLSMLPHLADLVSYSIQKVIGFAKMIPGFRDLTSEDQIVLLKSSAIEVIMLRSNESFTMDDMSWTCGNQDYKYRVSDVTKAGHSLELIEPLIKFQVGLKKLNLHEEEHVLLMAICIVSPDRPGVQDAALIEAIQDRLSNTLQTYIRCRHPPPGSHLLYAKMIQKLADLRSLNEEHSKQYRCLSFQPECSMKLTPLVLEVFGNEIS
Summary of the method: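 In VDR-bla cells, compound-induced beta-lactamase expression is quantified by FRET substrate fluorescence. Treatment lasts 16 h at 37C; substrate develops 2 h at room temperature.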

[6] = molecular target: Vitamin D3 receptor (Homo sapiens) (UniProt P11473); assay: qHTS assay to identify small molecule antagonists of the vitamin D receptor (VDR) signaling pathway (AID 743223; active = well fitted inhibition curve with a large enough effect in the signal ratio in the repeat runs, not every such curve was filed as active; the % refers to the signal ratio)
Summary of the method: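 VDR-bla cells were treated with compound plus 3 nM final 1alpha,25-dihydroxyvitamin D3 for 16 h at 37C. Beta-lactamase reporter read by B/G FRET substrate fluorescence after 2 h at room temperature. qHTS format.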

[7] = qHTS assay to identify small molecule agonists of the farnesoid-X-receptor (FXR) signaling pathway - cell viability counter screen (AID 743218); note: nearly all actives have a fitted effect of over 45% in size
Summary of the method: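 Parallel cytotoxicity test: compound-treated (16 h, 37 C) HEK 293T FXR-bla reporter cells were lysed with CellTiter-Glo and luminescence recorded.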

[8] = molecular target: Bile acid receptor (Homo sapiens) (UniProt Q96RI1); assay: qHTS assay to identify small molecule agonists of the farnesoid-X-receptor (FXR) signaling pathway (AID 743220; active = well fitted activation curve with a large enough effect in the signal ratio in the repeat runs, not every such curve was filed as active; the % refers to the signal ratio)
Sequence of Bile acid receptor (Homo sapiens) (Q96RI1 whole entry, looked up): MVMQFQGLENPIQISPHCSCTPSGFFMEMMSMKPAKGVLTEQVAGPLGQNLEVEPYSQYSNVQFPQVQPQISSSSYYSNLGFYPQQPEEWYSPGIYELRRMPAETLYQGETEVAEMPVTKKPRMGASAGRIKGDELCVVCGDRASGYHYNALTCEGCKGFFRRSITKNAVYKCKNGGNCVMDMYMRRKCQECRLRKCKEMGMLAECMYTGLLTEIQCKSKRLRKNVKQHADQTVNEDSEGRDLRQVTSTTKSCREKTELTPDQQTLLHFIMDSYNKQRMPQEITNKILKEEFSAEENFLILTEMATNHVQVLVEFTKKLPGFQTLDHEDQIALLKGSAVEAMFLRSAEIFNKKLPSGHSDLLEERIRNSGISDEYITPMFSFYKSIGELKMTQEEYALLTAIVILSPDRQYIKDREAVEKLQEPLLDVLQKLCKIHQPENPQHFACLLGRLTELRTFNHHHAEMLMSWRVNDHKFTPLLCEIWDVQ
Summary of the method: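 Beta-lactamase reporter under UAS control in GeneBLAzer FXR HEK 293T cells (5000/well) measured with LiveBLAzer FRET substrate after 2 h at room temperature. Compound exposure lasted 16 h at 37C.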

[9] = qHTS assay to identify small molecule agonists of the vitamin D receptor (VDR) signaling pathway - cell viability counter screen (AID 743224); note: series mostly up to about 63 µM; nearly all actives have a fitted effect of over 50% in size
Summary of the method: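 Plated VDR-bla cells (4 h, 37C) received compound, incubated 16 h, then LiveBLAzer substrate 2 h RT; CellTiter-Glo added afterwards, luminescence read at 30 min.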

[10] = molecular target: Bile acid receptor (Homo sapiens) (UniProt Q96RI1); assay: qHTS assay to identify small molecule antagonists of the farnesoid-X-receptor (FXR) signaling pathway (AID 743217; active = well fitted inhibition curve with a large enough effect in the signal ratio in the repeat runs, not every such curve was filed as active; the % refers to the signal ratio)
Summary of the method: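 GeneBLAzer FXR-UAS-bla HEK 293T, CDCA-stimulated (50 uM final). Compound treatment 16 h, 37 °C. Detection: beta-lactamase cleavage of B/G FRET substrate, fluorescence.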

Measured: outcome

[Ca+2]
inactive: [1] | [2] | [3] | [4] | [5] | [6]

N[C@H](C(=O)O)[C@@H](O)c1ccc(O)c(O)c1
not listed: [3] | [10]
inactive: all other assays above

O=C(O)CNC(=O)c1ccccc1
inactive: [1] | [2] | [7] | [4] | [9]

Cc1ccc(-c2ccccc2C#N)cc1
not listed: [2] | [6] | [10]
inactive: all other assays above

CC(C)CCCO
not listed: [2] | [9] | [10]
inactive: all other assays above

CCCCCCCCCCCCCCCCCCO
inactive: [1] | [2] | [3] | [7] | [4] | [9]

O=S(=O)(O)c1cccc2ccccc12
inactive: [1] | [2] | [3] | [4]

FB(F)F
not listed: [3] | [6]
inactive: all other assays above

COc1cc(C(=O)OC(COCCC(C)C)CN2CCOCC2)cc(OC)c1OC (configuration not stated)
not listed: [2] | [5] | [10]
inactive: all other assays above

Nc1ccncc1N
inactive: [1] | [3] | [7] | [8] | [4] | [5]

CC(COc1ccccc1)NN (configuration not stated)
inactive: [1] | [3] | [7] | [4] | [5] | [6]

CCOC(=O)C1=NOC(c2ccccc2)(c2ccccc2)C1
not listed: [3] | [7] | [10]
inactive: all other assays above

C[C@@H]1C[C@H]2[C@@H]3C[C@H](F)C4=CC(=O)C(Cl)=C[C@]4(C)[C@@]3(F)[C@@H](O)C[C@]2(C)[C@@]1(O)C(=O)CO
inactive: [1] | [2] | [7] | [8] | [4] | [9]

CN(C)C(=O)Oc1cccc([N+](C)(C)C)c1
not listed: [7] | [10]
inactive: all other assays above

CCCC(C)C(=O)OCC (configuration not stated)
inactive: [1] | [2] | [7] | [4] | [5] | [9]

CCN1CCOCC1
not listed: [3] | [6]
inactive: all other assays above

CC1=NN(c2cccc(S(=O)(=O)O)c2)C(=O)C1
inactive: [1] | [2] | [4] | [6] | [9]

C=CCCC(=O)O
inactive: [1] | [3] | [7] | [4] | [5] | [9]

COCCOCC(OC)OC
not listed: [3] | [6] | [9]
inactive: all other assays above

C[N+](C)(CCOc1ccccc1)Cc1cccs1
inactive: [1] | [3] | [7] | [4] | [5] | [9]

CO[Si](C)(OC)c1ccccc1
inactive: [1] | [2] | [7] | [4] | [5] | [9]

CCCCN(CCC(=O)OCC)C(C)=O
inactive: [1] | [2] | [7] | [4] | [5] | [9]

O=C(O)Cc1csc(-c2ccc(Cl)cc2)n1
inactive: [1] | [2] | [4] | [5] | [6] | [9]

CO/N=C(\C(=O)N[C@@H]1C(=O)N2C(C(=O)O)=C(CSc3nc(=O)c(O)nn3C)CS[C@H]12)c1csc(N)n1
inactive: [1] | [3] | [7] | [4] | [5] | [9]

CC(C)C[C@@H](N)C(=O)O
inactive: [1] | [2] | [3] | [8] | [4] | [6]

CCCOC(=O)CC
inactive: [1] | [2] | [3] | [4] | [5] | [9]

CCCO[Si](OCCC)(OCCC)OCCC
not listed: [2] | [8] | [10]
inactive: all other assays above

CC(=O)OCC(=O)[C@@]1(O)[C@H](C)C[C@H]2[C@@H]3CCC4=CC(=O)C=C[C@]4(C)[C@@]3(F)[C@@H](O)C[C@@]21C
inactive: [1] | [2] | [7] | [4] | [9]

CCCCCCCC1CCCC1=O (configuration not stated)
inactive: [2] | [3] | [7] | [4] | [9]

C[C@H]1C[C@H]2[C@@H]3CCC4=CC(=O)C=C[C@]4(C)[C@H]3C(=O)C[C@]2(C)[C@@]1(O)C(=O)CO
inactive: [1] | [7] | [4] | [6] | [9]

CCN1C=CN(C)C1C (configuration not stated)
inactive: [2] | [3] | [7] | [4] | [9]

C1CCC2(CCCCO2)OC1
inactive: [1] | [7] | [4] | [5]

COc1ccnc(CS(=O)c2nc3cc(OC(F)F)ccc3[nH]2)c1OC (configuration not stated)
inactive: [2] | [3] | [7] | [4] | [9]

CN(C)CCCN(C)CCCN(C)C
inactive: [2] | [3] | [7] | [8] | [4] | [9]
